Screening results (PubChem BioAssay)
A selection: hits, their analogues and other compounds. The true share with any hit is near 4.2%.
CCHF vOTU inh: CCHFV vOTU protease inhibition; Pep-AMC fluorescence; inhibition, % at 11.5 µM; 370,000 tested, 0.55% active; AID 651958
RecA intein inh: Mtb RecA intein splicing inhibition | cell-free RecA intein splicing, fluorescence | 290,000 tested, 0.75% active | AID 2221 | inhibition, % (concentration not given with the values); in the data active means inhibition above about 30%; inconclusive means no clear call, values can overlap the other calls
GDH-TPI inh: inhibits GDH-TPI coupling enzymes, artifact for Mtb FBA screen; AID 588335; GDH-TPI coupled enzyme counterscreen, NADH absorbance; 360,000 tested, 1.2% active; inhibition, % at 4.8 µM
Mtb FBA inh: inhibits M. tuberculosis FBA enzyme | P9WQA3 | 360,000 tested, 2.3% active | AID 588726 | inhibition, % at 1 µM | purified M. tuberculosis FBA, fluorescence read-out; in the data active means inhibition above about 27%
Target sequence (P9WQA3 whole entry, looked up): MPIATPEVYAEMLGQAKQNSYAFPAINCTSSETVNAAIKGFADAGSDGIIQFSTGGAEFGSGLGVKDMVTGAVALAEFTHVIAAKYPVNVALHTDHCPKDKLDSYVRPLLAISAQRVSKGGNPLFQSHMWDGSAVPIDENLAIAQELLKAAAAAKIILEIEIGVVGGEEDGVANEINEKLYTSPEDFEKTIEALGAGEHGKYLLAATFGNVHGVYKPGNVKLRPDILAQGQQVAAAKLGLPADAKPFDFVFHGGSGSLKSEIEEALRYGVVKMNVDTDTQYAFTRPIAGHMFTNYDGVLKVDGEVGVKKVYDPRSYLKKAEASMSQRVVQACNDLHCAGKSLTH
Mtb bLac sens: beta-lactam sensitization of Mtb H37Rv; inhibition, % at 25 µM; M. tuberculosis H37Rv growth with meropenem, percent inhibition; 330,000 tested, 0.27% active; AID 434955; call rule not given here;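 further: growth measured after seven days incubation then overnight dye step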
Numbers stand for hits. Unless noted, no stated cut-off is given here; in the data, active means inhibition above about 30%; inactive means the rest.

O=C(C(=O)c1ccc(O)c(O)c1)c1ccc(O)c(O)c1 was read as CCHF vOTU inh inactive, GDH-TPI inh 78.4 and Mtb FBA inh inactive.
CC(=O)C(Cc1ccc(Cl)nc1)Cc1ccc(Cl)nc1 was read as CCHF vOTU inh inactive, RecA intein inh inactive, GDH-TPI inh inactive, Mtb FBA inh inactive and Mtb bLac sens inactive.
`C/C=C/C=C/C(=O)N1C[C@H](C)N(C)C[C@H]1C` gave CCHF vOTU inh inactive.
`O=C(NC1CCCC1)C1(C(=O)C2CC2)CC(c2ccccn2)=NO1` (configuration not stated) gave CCHF vOTU inh inactive.
For COc1ccc(C(=O)C=Cc2ccc(OCc3ccccc3)c(OC)c2)cc1OC the results were CCHF vOTU inh inactive, GDH-TPI inh inactive and Mtb FBA inh inactive.
O=C(COC(=O)c1cc(-c2cccs2)nc2ccccc12)NCc1ccco1 was read as CCHF vOTU inh inactive, RecA intein inh inactive, GDH-TPI inh inactive, Mtb FBA inh 45.2 and Mtb bLac sens inactive.
CCN(C(=O)COC(=O)c1ccccc1NCCO)C1CCS(=O)(=O)C1 (configuration not stated) was read as CCHF vOTU inh inactive, RecA intein inh inactive, GDH-TPI inh inactive, Mtb FBA inh 129 and Mtb bLac sens inactive.
O=[N+]([O-])c1cccc(NCCCN2CCC(C(O)(c3ccccc3)c3ccccc3)CC2)c1 was read as CCHF vOTU inh inactive.
`CC(=O)NCCC1CCN(c2nc3nonc3nc2N(C)Cc2ccccc2)CC1` gave CCHF vOTU inh inactive, RecA intein inh inactive, GDH-TPI inh 37.2, Mtb FBA inh inactive and Mtb bLac sens inactive.
Screening Cc1cc(OCC(=O)N[C@@H](Cc2c[nH]c3ccccc23)C(=O)O)c2c(C)c(C)c(=O)oc2c1 returned CCHF vOTU inh inactive, RecA intein inh inactive, GDH-TPI inh inactive, Mtb FBA inh inactive and Mtb bLac sens inactive.
Screening CN(C)c1ccc(/C=N/NC(=O)CNC(=O)c2ccc3c(c2)OCCO3)cc1 returned CCHF vOTU inh inactive, RecA intein inh inactive, GDH-TPI inh 39.8, Mtb FBA inh inactive and Mtb bLac sens inactive.
Screening C=CCn1cc(C(=O)OC)c(=O)c2cc(S(=O)(=O)N3CCC(C)CC3)ccc21 returned CCHF vOTU inh inactive, RecA intein inh inactive, GDH-TPI inh 32.3, Mtb FBA inh inactive and Mtb bLac sens inactive.
`[O-]/C(=C(\C(=S)NCc1ccc2c(c1)OCO2)[n+]1ccccc1)c1ccc(Cl)s1` gave CCHF vOTU inh inactive, RecA intein inh inactive, GDH-TPI inh inactive, Mtb FBA inh inactive and Mtb bLac sens inactive.
For Oc1ccc(Br)cc1/C=N/Nc1nc(N2CCCCC2)nc(N2CCOCC2)n1 the results were CCHF vOTU inh inactive, RecA intein inh inactive and Mtb bLac sens inactive.
`O=C(Nc1cc(Cl)ccc1F)C1CCCN1S(=O)(=O)c1cccc2cccnc12` (configuration not stated) gave CCHF vOTU inh inactive.
CC1=NN(c2ccccc2)C(=O)/C1=C\c1sccc1C was read as CCHF vOTU inh inactive, RecA intein inh inactive, GDH-TPI inh inactive, Mtb FBA inh inactive and Mtb bLac sens inactive.
`CC(COc1ccccc1C#N)CN1CCC(C(O)(c2ccccc2)c2ccccc2)CC1` (configuration not stated) gave CCHF vOTU inh inactive.
Cc1cccn2c(=O)c3cc(C(=O)NC(C)c4ccccc4)c(=N)n(CCCn4ccnc4)c3nc12 (configuration not stated) was read as CCHF vOTU inh inactive, GDH-TPI inh inactive, Mtb FBA inh 161 and Mtb bLac sens inactive.
Screening O=C(c1cccc(F)c1)N(Cc1ccccn1)CC1CCCO1 (configuration not stated) returned CCHF vOTU inh inactive.
O=c1[nH]c(=S)n(-c2ccccc2)c(O)c1/C=N/N1CCCCC1c1cccnc1 (configuration not stated) was read as CCHF vOTU inh inactive, RecA intein inh inactive, GDH-TPI inh 52, Mtb FBA inh inactive and Mtb bLac sens inactive.
Screening COc1ccccc1NS(=O)(=O)c1cccc(C(=O)N/N=C/c2ccc(C)o2)c1 returned CCHF vOTU inh inactive, RecA intein inh inactive, GDH-TPI inh 40.5, Mtb FBA inh inactive and Mtb bLac sens inactive.
`Cc1cccc(C)c1NC(=O)/C(C#N)=C/c1cccs1` gave CCHF vOTU inh inactive, RecA intein inh inactive, GDH-TPI inh 42.2, Mtb FBA inh inactive and Mtb bLac sens inactive.
For COCCCNC(=O)/C(C#N)=C/c1c(N2CCN(C)CC2)nc2ccccn2c1=O the results were CCHF vOTU inh inactive, RecA intein inh inactive, GDH-TPI inh inactive, Mtb FBA inh 140 and Mtb bLac sens inactive.
For Cc1ccc(C=NNC(=O)CSc2nc3sc4c(c3c(=O)n2-c2ccccc2)CCCC4)s1 the results were CCHF vOTU inh inactive.
Screening Cc1ccccc1-c1noc(CCC(=O)NCc2ccco2)n1 returned CCHF vOTU inh inactive, RecA intein inh inactive, GDH-TPI inh inactive, Mtb FBA inh inactive and Mtb bLac sens inactive.
CC1=NN(c2ccccc2)C(=O)/C1=C\c1ccc(Oc2ccc([N+](=O)[O-])cc2[N+](=O)[O-])cc1 was read as CCHF vOTU inh 91, RecA intein inh 84, GDH-TPI inh inactive, Mtb FBA inh inactive and Mtb bLac sens inactive.
`O=C(c1cc2c(s1)-c1ccccc1OC2)N1CCC2(CC1)OCCO2` gave CCHF vOTU inh inactive, GDH-TPI inh 40, Mtb FBA inh active and Mtb bLac sens inactive.
COc1ccc(C2C(C#N)=C(N)Oc3n[nH]c(C)c32)cc1Cn1nc(C)c([N+](=O)[O-])c1C (configuration not stated) was read as CCHF vOTU inh inactive, RecA intein inh 84, GDH-TPI inh inactive, Mtb FBA inh inactive and Mtb bLac sens inactive.
CCCCCn1c(=NC(=O)c2ccco2)c(C(=O)OCC)cc2c(=O)n3ccccc3nc21 was read as CCHF vOTU inh inactive, RecA intein inh inactive, GDH-TPI inh inactive, Mtb FBA inh 144 and Mtb bLac sens inactive.
Cc1ccc(S(=O)(=O)N2CCCCC2)cc1NC(=O)COC(=O)c1cccn1C was read as CCHF vOTU inh inactive, GDH-TPI inh inactive, Mtb FBA inh inactive and Mtb bLac sens inactive.
CN(CCOC(=O)CC1C=CCC1)C1CN(Cc2cn(Cc3ccccc3Cl)nn2)S(=O)(=O)C1 (configuration not stated) was read as CCHF vOTU inh inactive.
Screening CCOc1ccc(-c2c(C(=O)N/N=C/c3ccc(C)s3)nnn2-c2nonc2N)cc1 returned RecA intein inh inactive, GDH-TPI inh 37.0, Mtb FBA inh inactive and Mtb bLac sens inactive.
`Cc1ccccc1CN1CCCCC(NC(=O)c2ccc(Br)cc2)C1=O` (configuration not stated) gave CCHF vOTU inh inactive.
`COC(=O)c1cc(S(=O)(=O)NCC2CCN(C(=O)C(=O)c3cc4ccccc4o3)CC2)cs1` gave CCHF vOTU inh inactive.
Screening O=C(Nc1cccc(-c2cn3cccnc3n2)c1)c1ccc(Br)o1 returned CCHF vOTU inh inactive, RecA intein inh inactive, GDH-TPI inh inactive, Mtb FBA inh active and Mtb bLac sens inconclusive.
For COC(=O)[C@H](C)NC(=O)C(Cc1ccc2c(c1)OCO2)NC(C)=O (some centres not stated) the results were CCHF vOTU inh inactive.
`COC(=O)[C@@]12CCCCC3=C1N(CCC3)C(=O)[C@H]2CC(=O)N1CCCC1` gave CCHF vOTU inh inactive.
